Source: PubChem
TRAIL sens C8 = viability loss with TRAIL in NB7+C8 cells, primary screen, TRAIL sensitizer project, cell-based, ATPlite luminescence | hit rate 1% among 360,000 | inhibition (viability loss, TRAIL sensitization), % at 10 µM;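 active = compounds causing at least 50% loss of cell viability in the single-dose screen, relative to plate controls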
CF NFkB block = inhibitors of PAF-induced NF-kB signaling, primary screen, cell-based, GFP fluorescence, uHTS. KKLEB NF-kB-GFP reporter, GFP fluorescence overnight. inhibition, % at 5 µM. hit rate 0.86% among 360,000. AID 588850, 2011;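 active = at least 50% inhibition at 5 µM, scaled per plate between neutral and stimulator controls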;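 also: PAF is a Pseudomonas aeruginosa culture filtrate used as stimulus; plate controls were PAF-stimulated DMSO wells for no effect and unstimulated DMSO wells for full effect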
KKLEB tox = cytotoxicity in KKLEB CF airway cells, primary screen, cytotoxicity control for CF NF-kB inhibitor project, cell-based, uHTS, fluorescence assay plates; KKLEB CF airway cells viability, ATPlite luminescence, overnight; active compounds read low; cells stimulated with P. aeruginosa culture filtrate; activity change (cytotoxicity), % at 5 µM; hit rate 0.36% among 360,000;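 active = corrected activity change at or below -50% at 5 µM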
Peg3 promoter = Peg3 promoter-driven luciferase inhibitors, primary screen, cell-based, HeLa, luciferase luminescence; HeLa PEG-Prom luciferase reporter, overnight; inhibition, % at 20 µM; hit rate 1.7% among 360,000; AID 588405, 2011;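 active = inhibition of at least 50% at 20 µM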
PPC-1+TRAIL kill = compounds killing PPC-1 cancer cells with TRAIL present, primary screen, TRAIL potentiator project, ATPLite luminescence, uHTS. PPC-1 cells + TRAIL, ATPLite viability luminescence. cell killing (% activity), % at 4 µM or 5 µM. hit rate 0.41% among 220,000;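 active = cell killing above 50% in the first pass at 4 µM, then a duplicate retest at 5 µM averaging 50% or more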;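 also: plate controls were cells with TRAIL plus DMSO for no effect and medium-only wells lacking cells for full effect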
HIF-2a block = HIF-2a reporter inhibitors, primary screen, luminescence, 786-0 RCC cells. 786-0 RCC cells HIF-2a reporter, luciferase luminescence, overnight. inhibition, % at 18.8 µM. hit rate 0.72% among 360,000;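 active = inhibition of the luminescence signal of 40% or more relative to plate controls, in a single-dose primary screen at 18.75 µM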
* = called active by the depositor; . = not tested or not shown; ! = a repeat was not active. The list is not random: actives were taken first. Their share in the collection is about 3.1%.

SMILES	TRAIL sens C8	CF NFkB block	KKLEB tox	Peg3 promoter	PPC-1+TRAIL kill	HIF-2a block
Cc1ccc(C(=O)CC(SCC(=O)O)c2ccc([N+](=O)[O-])cc2)cc1 (stereo not drawn)	-4.1	-9.8	-0.8	-18.9	12.3	-43.7
CCOc1ccc(CCNC(=O)COC(=O)c2cc(OC)c(OC)cc2[N+](=O)[O-])cc1OCC	-8.3	-8.5	0.4	8.1	.	2.9
O=C(Nc1ccnn1C1CCN(Cc2c[nH]c3ccccc23)CC1)c1ccccc1	0.4	-7.2	-0.4	-8.5	.	5.9
CCN(CC)S(=O)(=O)c1cc(C(=O)OCC(=O)Nc2cccc(S(=O)(=O)N(C)C)c2)ccc1F	0.0	9.4	8.6	-0.9	8.5	11.1
COc1cc(/C=C2\SC(=Nc3ccccc3)N(CCc3c[nH]c4ccccc34)C2=O)ccc1OC(C)C(=O)O (stereo not drawn)	-2.8	-36.3	-17.4	3.0	1.0	1.5
COCCn1c(SCC(=O)Nc2ccc(F)cc2)nc2c(oc3ccccc32)c1=O	1.5	41.9	-54.2*	6.2	12.8	10.3
CCOc1ccccc1C(=O)Nc1c[nH]c(=O)[nH]c1=O	-6.4	13.0	-3.3	25.1	.	-2.9
CCN(CC)CCC(c1cc(OC)c(OC)c(OC)c1)c1c(OC)cc(OC)c2c(C)cc(=O)oc12 (stereo not drawn)	-2.8	0.4	-11.6	-0.8	3.2	8.1
CCN(CC)c1ccc2cc(-c3nc4ccccc4n3C)c(=O)oc2c1	28.9	27.3	-20.9	-169.1	13.1	-260.9
COc1ccc(-c2nc(-c3ccncc3)no2)cc1	-0.6	-13.0	-1.4	-245.9	.	-141.1
CCCc1cc(=O)oc2cc(C)cc(OCC(=O)Nc3cccnc3)c12	6.0	-17.8	-3.3	86.9*	.	12.4
O=c1c(-c2ccc3c(c2)OCCO3)coc2cc(OC3OC(CO)C(O)C(O)C3O)ccc12 (stereo not drawn)	54.4*	8.4	-5.4	-150.6	14.1	-246.9
COc1ccc(CN2C[C@@H](CO)O[C@@H](n3cnc4c(NCc5ccc(F)cc5)ncnc43)C2)cc1	5.1	26.7	-23.8	7.1	.	12.2
OC(CNCCc1ccc(C(F)(F)F)cc1)COC(c1ccccc1)c1ccccc1 (stereo not drawn)	4.0	13.9	-16.2	111.0*	.	4.1
Clc1ccc(OCc2nn3c(C4CCCCC4)nnc3s2)cc1	57.3*	2.5	2.8	18.8	6.8	7.0
CCOc1ccc(S(=O)(=O)N(C(=O)c2ccco2)c2cc3sc(=O)oc3c3ccccc23)cc1	8.5	51.5*	-9.6	20.0	21.5	6.6
COc1cccc(CN2CCNC(=O)C2CC(=O)N(C)CCC2CCOCC2)c1OC (stereo not drawn)	-15.0	5.7	3.1	2.4	.	8.5
OCc1ccccc1-c1cnc2cccnn12	-2.4	7.2	7.3	-3.8	.	-5.3
O=C(COC(=O)c1ccc(F)c([N+](=O)[O-])c1)NC(=O)NCc1ccccc1	21.5	21.0	-0.9	97.0*	.	33.1
Cc1ccc2c(Cl)c(C(=O)Nc3cc(C)on3)sc2c1	0.3	-6.5	0.4	-216.6	-7.2	-249.6
COc1ccc(-n2nc(C(=O)c3cccs3)cc(-c3nc4ccccc4[nH]3)c2=N)cc1	1.2	-59.1	-13.1	87.4*	12.6	16.2
CCCCc1nc2c(C)c(N)cnc2n1Cc1cccc([N+](=O)[O-])c1	13.9	-4.9	-5.6	10.1	.	3.0
Cc1cc(/C=C2\SC(=S)NC2=O)c(C)n1-c1cccc(O)c1	16.3	-23.5	4.6	-268.2	19.1	-294.1
Cn1cc(C=CC(=O)O)c2nccnc21	1.4	1.8	-8.3	4.7	.	9.6
Cc1ccc(-c2csc3ncnc(SCC(=O)Nc4nnc(C)s4)c23)cc1	2.5	9.8	-1.1	6.2	5.2	17.2
SMILES	TRAIL sens C8	CF NFkB block	KKLEB tox	Peg3 promoter	PPC-1+TRAIL kill	HIF-2a block
CN(C)CC/C=C1\c2ccccc2Sc2cc(F)c(Cl)cc21	-0.2	11.7	5.0	61.6*	.	13.1
COc1ccc(OC)c(NC(=O)Cc2csc(NC(=O)Nc3ccccc3OC)n2)c1	16.0	-8.7	-16.4	53.8*	.	-5.6
CCN1CCN(Cc2ccc(NC(=O)c3cc(NC(=O)c4cc(C)on4)cc(OC)c3)cc2C(F)(F)F)CC1	29.9	15.5	4.9	57.4*!	.	-28.2
COC(=O)c1ccc(CCc2cc(O)ccc2O)cc1	46.6	23.4	-6.5	-84.4	.	32.0
COc1ccccc1NC(=O)c1cc2c(CO)cnc(C)c2oc1=Nc1cc(OC)c(OC)c(OC)c1	-21.5	-4.9	15.9	-1.5	.	13.3
CCOC(=O)CNC(=O)CSc1nc(-c2ccc(OC)cc2)ns1	53.8*	2.0	1.6	-7.9	21.3	16.9
Cc1ccc(N2C(N)=C(C#N)C(c3cccnc3)C3=C2CC(C)(C)CC3=O)cc1 (stereo not drawn)	-5.3	-0.2	2.4	17.3	-1.3	0.2
Nc1c(C(=O)NCC2CCCO2)c2nc3ccccc3nc2n1/N=C/c1ccncc1 (stereo not drawn)	24.2	-35.1	-4.6	59.5*	.	3.8
CC(=O)N1c2ccc(S(=O)(=O)NCC3CCC(C(=O)Nc4cc(C)ccn4)CC3)cc2CC1C (stereo not drawn)	27.9	26.0	-2.9	87.7*	.	9.8
O=C(Nc1ccn(CCCN2CCN(c3ccccn3)CC2)c(=O)n1)OCc1ccccc1	-12.3	-11.0	-5.8	-5.8	.	6.6
CC(C)N1CCc2c(sc(NC(=O)c3ccc(S(=O)(=O)N4CCCCC4C)cc3)c2C(N)=O)C1 (stereo not drawn)	8.5	14.7	3.1	67.6*	.	12.5
O=C1c2ccccc2C(=O)c2c(NCCCN(CCO)CCO)cccc21	8.8	-69.3	-15.0	58.6*	12.4	-5.8
Fc1ccccc1N1CCN(CC2CCCCC2)CC1	-1.4	-16.8	-11.9	6.9	.	9.8
COc1ccc(-n2nc(C(=O)NCC(=O)NCCCN3CCOCC3)c3ccccc3c2=O)cc1OC	-11.2	12.7	-76.3*	-0.1	.	4.0
Cc1noc(C)c1COC(=O)C1CCN(S(=O)(=O)c2ccc(F)cc2)CC1	1.7	-1.2	6.4	7.7	.	4.6
COc1ccc(-c2cc(=O)c3cc(C)ccc3[nH]2)cc1	73.1*	7.2	-1.4	-193.6	40.1	-199.3
CN1CCN(c2ccc(Nc3ccnc4cc(Cl)ccc34)cc2)CC1	8.8	-48.8	-5.5	60.7*	.	0.5
Nc1cc2c(cc1N)-c1ccccc1C2	3.3	7.9	3.2	-146.9	.	-138.8
O=C1C(=Cc2ccccn2)CCc2ccccc21	-1.0	61.4*	-5.4	-72.0	.	-76.6
CC1Cc2ccccc2N1C(=O)COC(=O)c1c2c(nc3ccccc13)CCCCC2 (stereo not drawn)	-6.3	42.8	-6.3	50.9*	23.3	-25.3
CC(=O)Nc1cc(-c2cccc(C(=O)NCCN(C)C)c2)cn2c(-c3ccccc3)cnc12	-5.2	-12.0	-2.8	5.5	.	-17.4
Cc1ccc2nc(-c3cc(-c4ccccc4)no3)cn2c1	57.1*	-4.2	-5.5	11.2	33.0	-31.5
